Assay outcomes deposited in PubChem by National Center for Advancing Translational Sciences (NCATS).
D2 ag-1: Beta-Arrestin HTS for Positive Allosteric Modulators of the Human D2 Dopamine Receptor: Agonists; 360,000 compounds, 0.084% hits; DiscoveRx PathHunter D2 beta-arrestin, luminescence, 90 min; 100% = 57 uM dopamine signal; D(2) dopamine receptor (Homo sapiens), P14416; activation, % (no concentration beside the values); in the data active = activation above about 40%
Target sequence (P14416 whole entry, looked up): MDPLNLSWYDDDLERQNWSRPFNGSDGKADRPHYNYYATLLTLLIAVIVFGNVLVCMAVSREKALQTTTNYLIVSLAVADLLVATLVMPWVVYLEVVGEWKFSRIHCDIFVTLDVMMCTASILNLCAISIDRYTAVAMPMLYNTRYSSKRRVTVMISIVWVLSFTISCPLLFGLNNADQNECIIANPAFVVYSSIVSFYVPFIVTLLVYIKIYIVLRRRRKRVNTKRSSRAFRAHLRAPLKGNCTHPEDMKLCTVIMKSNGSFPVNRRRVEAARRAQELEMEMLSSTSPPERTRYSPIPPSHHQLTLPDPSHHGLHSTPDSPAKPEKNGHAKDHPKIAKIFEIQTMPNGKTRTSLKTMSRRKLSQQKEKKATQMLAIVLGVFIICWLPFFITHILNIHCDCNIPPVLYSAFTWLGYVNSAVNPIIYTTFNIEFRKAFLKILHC
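Agonist mode: compounds alone added to overnight-plated D2 PathHunter cells for 90 min at 37 C, with 57 uM final dopamine (EC100) defining full response. Beta-arrestin recruitment detected by chemiluminescent reagent, read after 1 h at ambient temperature.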
D2 PAM-1: HTS Assay for Positive Allosteric Modulators of the Human D2 Dopamine Receptor: Primary Screen for Potentiators; 340,000 compounds, 0.34% hits; AID 485347, 2010; HEK293 T-REx D2, calcium flux, EC20 dopamine potentiation; D(2) dopamine receptor (Homo sapiens), P14416; potentiation, % at 10 µM;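 active = potentiation over 3 SD above the plate norm, cut at about 30% in these data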; note: 0% is about no effect
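Tetracycline-induced HEK293 T-REx cells force-coupled to calcium signalling expressed D2; compounds were pin-added after a 10 s baseline, read kinetically 180 s, then an EC20 dopamine challenge followed with a further 180 s calcium read.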
D2 ag-2: HTS Assay for Allosteric Agonists of the Human D2 Dopamine Receptor: Primary Screen for Agonists; D(2) dopamine receptor (Homo sapiens), P14416; HEK293 T-REx D2 cells, calcium flux agonist mode; activation, % at 2 µM; 340,000 compounds, 0.53% hits;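 active = activation over 3 SD above normal in the single-dose calcium agonist read, cut at about 30% in these data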; note: 0% is about no effect
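Agonism scored from kinetic calcium signal (1 read/sec, 180 s) following compound pin transfer, after a 10 s baseline. Cells: HEK293 Trex line expressing inducible D2 receptor coupled to calcium, dye-loaded after overnight culture at 30 C.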
D2 PAM-2: Beta-Arrestin HTS for Positive Allosteric Modulators of the Human D2 Dopamine Receptor: Potentiators; D(2) dopamine receptor (Homo sapiens), P14416; DiscoveRx D2 beta-arrestin cells, luminescence, 90 min; 100% = 57 uM dopamine signal; potentiation, % (no concentration beside the values); 360,000 compounds, 0.23% hits; AID 624464, 2012; in the data active = potentiation above about 50%
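PathHunter D2 cells, attached overnight at 37 deg C, received compound in DMSO plus dopamine at EC20 (50 nM final) for 90 min at 37 deg C. Beta-arrestin recruitment was read as luminescence after 1 h with detection reagent at ambient temperature.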
D2 antagonist: HTS Assay for Allosteric Antagonists of the Human D2 Dopamine Receptor: Primary Screen for Antagonists; D(2) dopamine receptor (Homo sapiens), P14416; HEK293 TREx D2 cells, calcium flux, dopamine EC80; inhibition, % at 10 µM; 340,000 compounds, 2% hits; in the data active = inhibition above about 30%; inactive = below that, where a call was filed; note: 0% is about no effect
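Antagonism is scored as inhibition of an EC80 dopamine-evoked calcium signal in a force-coupled, tetracycline-inducible HEK293 T-REx D2 line, with compound present 180 s before agonist.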
An asterisk follows results filed as active; ? = inconclusive; . = not tested or not shown. The list is not random: actives were taken first. Their share in the collection is about 2.4%.

SMILES	D2 ag-1	D2 PAM-1	D2 ag-2	D2 PAM-2	D2 antagonist
O=C(NCC(=O)N1CCN(Cc2ccccc2)CC1)c1cccs1	7.4	.	.	-1.2	.
O=C(NCCNc1ccc([N+](=O)[O-])cc1)c1ccccc1Br	-0.4	34.1*	0.5	-4.8	-19.6
N#Cc1cccc(N=Cc2c(O)ccc3ccccc23)c1	5.4	8.3	-0.4	?	-7.6
COc1cccc2cc(C(=O)NCc3ccccc3)c(=N)oc12	-6.1	-3.4	-0.6	-0.3	5.0
Cc1cc(NC(=O)CSc2nc(C(C)C)nc3sc(C)c(C)c23)no1	6.6	6.4	-0.1	2.5	35.3*
CCOC(=O)c1ccc2c(c1)N(CC(=O)N1CCCCC1)C(=O)C(C)(C)O2	-1.8	-5.9	-0.6	-2.6	15.3
O=C(Nc1ccccc1)/C(=C/c1ccccc1)NC(=O)c1ccco1	3.5	3.1	1.5	13.9	30.1*
COc1cccc(N2CCN(CC(=O)Nc3nnc(-c4ccccc4)s3)CC2)c1	-0.5	3.1	-0.4	0.0	-12.3
OC(CN1CCN(c2ccccc2)CC1)Cn1c2ccccc2c2ccccc21 (stereo not given)	-14.7	-13.9	0.4	-29.3	-13.0
COC(=O)Cc1c(C)c2ccc3c(c2oc1=O)CN(Cc1ccccc1OC)CO3	.	16.6	-1.1	.	.
CN(CCC1CCOCC1)C(=O)c1cc(COc2c(F)cccc2F)on1	2.1	1.5	0.7	2.9	30.5*
Cc1cc(C(=O)N2CCN(S(=O)(=O)c3ccccc3F)CC2)c(C)o1	2.2	47.2*	0.0	-1.5	-2.3
CSc1ccc(CN2CCC(Oc3cccc(C(=O)N4CCCC4)c3)CC2)cc1	-0.8	-12.9	0.8	-19.6	-34.2
O=C(C1CCC1)N1CCc2cc(S(=O)(=O)NCCN3CCN(c4ccccc4F)CC3)ccc21	?	-18.2	67.8*	-4.0	52.7*
CCCS(=O)(=O)N1CCC(C(=O)N2CCC(Cc3ccccc3)CC2)CC1	-4.1	7.1	0.6	-7.8	-7.9
O=[N+]([O-])c1ccc(N2CCCC2)cc1NC(c1ccccc1)c1ccccc1	-0.2	0.8	0.3	-3.1	30.0*
Cc1oc(C(C)(C)C)cc1C(=O)NC1CCN(Cc2ccccc2)CC1	-4.6	-22.9	0.6	-19.7	85.3*
COC(=O)c1nnn(-c2nonc2N)c1COc1ccc(C=O)cc1OC	4.2	10.8	.	5.5	.
O=C(NC1CC2CCCC(C1)N2Cc1ccc(F)cc1)c1ccc(F)cc1 (stereo not given)	-8.9	-21.7	0.7	-74.9	75.3*
Cc1ccc(CNC(=O)c2cc3c(s2)CN(Cc2ccccc2)C3)cc1	-0.8	-13.2	-0.3	-14.4	38.9*
Cc1ccccc1OCC(=O)Nc1ccccc1-c1ccccc1	-6.0	-8.1	-0.6	5.1	-6.0
COc1ccc(CC2CC(=O)N(c3ccc(C)cc3)C2=O)cc1 (stereo not given)	7.4	-0.4	-0.2	-2.2	-7.0
Cc1cccc(NC(=O)c2ccc(Cn3nc(N4CCN(c5ccccc5)CC4)ccc3=O)o2)c1C	.	-4.1	-0.1	.	.
O=C(Cc1ccccc1)N/N=C/c1ccccc1Cl	-3.6	1.4	-0.6	-12.4	31.2*
C#CCN(Cc1ccco1)C(=O)c1ccc(OC2CCN(Cc3ccccn3)CC2)cc1	-2.6	.	.	-15.2	.
SMILES	D2 ag-1	D2 PAM-1	D2 ag-2	D2 PAM-2	D2 antagonist
CN(c1ccc(OCC(=O)Nc2ccccc2C(=O)O)cc1)S(=O)(=O)c1ccc(Cl)cc1	2.4	.	.	62.2*	.
COc1cc2c(cc1OC)CN(C(=O)CSc1nc(C)cc(C)c1C#N)CC2	-3.4	34.5*	0.1	-11.1	11.7
COc1ccc(CNC(=O)c2cc(-c3ccco3)on2)cc1	-1.0	-11.8	0.5	-5.7	-1.6
Cc1ccc(S(=O)(=O)Oc2ccccc2N2C(=O)C3CC=CCC3C2=O)cc1 (stereo not given)	-0.8	-1.6	1.0	5.7	40.4*
Cc1cc2ncn(/N=C/c3cccnc3)c2cc1C	-2.0	0.3	-0.1	-23.4	-2.5
CCCn1c(Nc2cccc(OC)c2)nc2ccccc21	2.9	3.8	-1.4	-5.3	38.8*
COc1ccc2oc(C)c(C(=O)NN)c2c1	2.4	6.8	-0.1	1.4	9.8
COc1ccc(C(=O)NC2CCCc3c2cnn3-c2cc(F)cc(F)c2)c(OC)c1OC (stereo not given)	-0.9	-4.7	-0.9	1.5	-2.0
Clc1ccccc1Cn1cccc1C1=NC(Cc2ccccc2)CO1 (stereo not given)	.	-3.7	0.1	.	.
COc1ccc(C(=O)Nc2ccc(C(=O)OCc3cc(=O)n4nc(C(C)C)sc4n3)cc2)cc1	.	15.7	2.0	.	.
CN(C)C(CNC(=S)Nc1cccc(Cl)c1)c1ccccc1 (stereo not given)	-6.4	.	0.4	-18.2	55.0*
CCOC(=O)c1cc(NC(=O)c2ccc(Cl)cc2)c(=O)n2c1oc1ccc(Cl)cc12	-0.3	14.9	1.0	-20.1	31.5*
COC(=O)c1ccccc1-c1ccc(/C=N/NC(=O)c2cc3ccccc3o2)o1	-1.7	-17.3	0.4	-27.9	-13.9
COc1ccc(/C=C/C(=O)NCC(=O)N/N=C/c2cc(Br)ccc2OCc2ccccc2)cc1	0.9	-10.5	-0.4	-10.6	-12.6
COc1cc(C(=O)Nc2nc(C)c(Cc3ccc4c(c3)OCO4)s2)cc(OC)c1OC	-3.4	-11.2	-0.3	-6.4	39.7*
Cc1n[nH]c(C)c1S(=O)(=O)N1CCCC(C(=O)Nc2ccc(Cl)cc2)C1 (stereo not given)	.	-2.6	0.4	.	.
c1ccc(CN2CCN(Cc3cn4cccnc4n3)CC2)cc1	2.6	-9.9	0.5	-10.2	8.5
O=C(CCN1C(=O)CSc2ccccc21)Nc1cccc(C(F)(F)F)c1	-2.2	-16.6	-0.3	-2.9	4.6
CCC(=O)N1c2ccccc2CC1C(=O)NCCc1ccc(SC)cc1 (stereo not given)	.	-4.5	3.7	.	.
CN(C)CCN(C(=O)c1cccc2ccccc12)c1nc2cc3c(cc2s1)OCO3	-4.0	2.5	-0.2	-38.2	-6.6
N#CC(C#N)=C1C=C2C=C(N3CCOCC3)CCC2CC1 (stereo not given)	-3.1	-25.7	132.0*	14.2	65.3*
CC(C)(C)C(=O)NC(=S)NNC(=O)c1ccc(-c2ccccc2)cc1	-14.0	-27.8	90.1*	-34.0	63.6*
CN1CCN(C2=CC3=CC(=C(C#N)C#N)CCC3CC2)CC1 (stereo not given)	4.4	18.9	173.2*	5.9	48.7*
